Assay outcomes (PubChem BioAssay)
In the library only some 2.8% were active in any assay of this set; here they are far more common.
LMP1 NFkB inh: Epstein-Barr LMP1 NF-kappaB reporter inhibition | LMP1-induced NF-kappaB luciferase reporter cells, luminescence | inhibition, % at 12.5 µM | 350,000 compounds, 0.69% hits | AID 504558; in the data active = inhibition above about 41%; inconclusive = no clear call, values can overlap the other calls;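 also: 0% = neutral control wells and 100% = reference inhibitor control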
Shn3 3UTR inh: inhibitors of Schnurri-3 3'UTR reporter in osteoblasts | 360,000 compounds, 0.52% hits | Clone20 osteoblast Shn3 3'UTR firefly luciferase, 24 h | inhibition, % at 12.5 µM;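 active = mean inhibition of at least 75% with every replicate also reaching 75%; inconclusive = mean inhibition at least 75% but some replicate below; inactive = mean inhibition below 75%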;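 also: 0% = median of neutral control wells and 100% = pilot-screen positive control compound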
Peg3 prom inh-1: reduces Peg3 promoter-driven luciferase expression in HeLa | HeLa PEG-Prom luciferase reporter, luminescence, overnight | inhibition, % at 20 µM | 360,000 compounds, 1.7% hits | AID 588405;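 active = inhibition of at least 50% at 20 µM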
TRPM1 prom inh: inhibitors of MITF-driven TRPM1 promoter in melanoma cells; SK-MEL-5 TRPM1 promoter luciferase, 24 h; inhibition, % at 12.5 µM; 330,000 compounds, 0.83% hits; AID 488899;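 active = mean inhibition across replicates of 60% or more, whatever share of single replicates reaches that level; inconclusive = some that reach 60%, reason not given; inactive = mean inhibition across replicates below 60%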
PAX8 inh HTS: lowers PAX8-driven luciferase in RMG-I cells | inhibition, % at 12.6 µM | RMG-I TPO-luciferase reporter, SteadyGlo, 24 h | 360,000 compounds, 1.2% hits;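 active = mean replicate inhibition at least 60% with every replicate also reaching 60%; inconclusive = only one of the two criteria is met; inactive = mean below 60% and not all replicates reaching 60%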;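 also: luciferase light reporting Pax8 driven TPO promoter activity; plate controls were median of neutral control wells for no effect and mitoxantrone controls for full effect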
HIF-2a block: HIF-2a inhibition | 786-0 RCC cells HIF-2a reporter, luciferase luminescence, overnight | inhibition, % at 18.8 µM | 360,000 compounds, 0.72% hits | AID 624352;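 active = inhibition of the luminescence signal of 40% or more relative to plate controls, in a single-dose primary screen at 18.75 µM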
Peg3 prom inh-2: confirmation of Peg3 promoter inhibitors. shares compounds with Peg3 prom inh-1. HeLa PEG-Prom luciferase reporter, luminescence, overnight. inhibition, % at 20 µM. 1,300 compounds, 84% hits;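 active = at 20 µM dose, 40% or more inhibition averaged across four replicates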
* = called active by the depositor; u = inconclusive; x = no result given.

SMILES	LMP1 NFkB inh	Shn3 3UTR inh	Peg3 prom inh-1	TRPM1 prom inh	PAX8 inh HTS	HIF-2a block	Peg3 prom inh-2
COc1ccccc1CCNC(=O)c1cc(-c2ccncc2)nc2ccc(Br)cc12	-45	24	60*	1	38	24	36
COC(=O)c1sc(NC(=O)c2cc(-c3ccccc3)nc3ccccc23)c(C#N)c1C	19	79	35	46	x	-6	x
CN(C)c1ccc(/C=N/NC(=O)c2nnn(-c3nonc3N)c2COc2ccc(F)cc2)cc1	-5	6	87*	-6	-5	14	51*
O=C(C[C@@H]1CC[C@H]2[C@@H](COC[C@@H](O)CN2S(=O)(=O)c2cccc(Cl)c2)O1)Nc1ccc(-c2ccccc2)cc1	x	x	x	x	21	x	x
CC(C)N(C(=O)[C@H]1C[C@H](CC(=O)NCC23CC4CC(CC(C4)C2)C3)C(=O)N2CCc3c([nH]c4ccc(Cl)cc34)[C@]12C)C(C)C	-5	62	63*	19	67*	-17	43*
COc1cccc(/C=N/Nc2nc(C)cc(=O)[nH]2)c1OC	3	-21	-70	-10	-19	-90	x
CCCNC(=O)C[C@H]1C[C@H]2c3cc(NC(=O)NC4CCCC4)ccc3O[C@H]2[C@H](CO)O1	x	x	x	x	-2	x	x
COC(CN(C(=O)CCl)C(C(=O)NC1CCCCC1)c1ccc(Cl)cc1)OC (stereo not given)	-3	-10	16	-3	11	4	x
CCC(=O)NC(c1cccs1)c1cc([N+](=O)[O-])c2cccnc2c1O (stereo not given)	8	28	53*	0	42	5	54*
C=CCn1c(=NC(=O)c2ccc(S(=O)(=O)N3CCc4ccccc4C3)cc2)sc2cc(S(N)(=O)=O)ccc21	4	35	72*	17	57	27	8
COC(=O)c1ccc(/C=N/Nc2nc(C)c(C)s2)cc1	-43	x	-329	-84	-114	-277	x
O=C(N/N=C\c1c(O)ccc2ccccc12)c1ccc(Cn2cccn2)o1	25	89*	54*	59	67*	12	67*
O=C(Cc1csc(Nc2nc(=S)[nH]c3ccccc23)n1)NCc1ccccc1Cl	-29	0	51*	31	x	-3	44*
O=C(c1cn(-c2ccccc2)nc1-c1ccccc1)n1nnc2ccccc21	-3	35	30	13	8	12	x
C[C@@H]1CN([C@@H](C)CO)C(=O)c2c(c3ccccc3n2C)-c2ccccc2CO[C@@H]1CN(C)C(=O)Cc1ccccc1	x	x	x	x	13	x	x
CN(C)CCCNC(=O)[C@H]1[C@H](CO)[C@H]2Cn3c(ccc(-c4ccc(F)cc4)c3=O)[C@H]2N1C	x	x	x	x	-11	x	x
CCC(C)Sc1ccc(-c2nc3ccccn3c2NCc2ccccc2)cc1OC (stereo not given)	3	-38	93*	6	x	-292	97*
CC1CCCCN1CCNC(=O)c1ccc2c(=O)n(Cc3ccc(Cl)cc3)c(=S)[nH]c2c1 (stereo not given)	-8	-3	102*	11	9	2	98*
NS(=O)(=O)c1ccc(CCNC(=O)c2cc(-c3cccs3)nc3ccccc23)cc1	-5	7	54*	8	-5	-10	41*
Cc1oc(-c2ccc3c(c2)OCCO3)cc1C(=O)NCC(=O)O	-46	-3	-60	-15	-18	-89	x
COc1nc(N)c(C#N)c(-c2ccc(N(C)CCC#N)cc2)c1C#N	4	22	58*	10	41	21	66*
CCOC(=O)Cn1c2ccc(OC)cc2c2nc3ccccc3nc21	3	4	88*	27	x	16	33
CCCCC(=O)NC(c1ccccc1Cl)c1ccc2cccnc2c1O (stereo not given)	72*	88*	58*	71*	85*	13	65*
C[C@H]1CN([C@@H](C)CO)C(=O)Cc2cc(NC(=O)Nc3cccc4ccccc34)ccc2O[C@@H]1CN(C)Cc1ccc(-c2ccccc2)cc1	x	x	x	x	-6	x	x
O=C(Nc1cccc(Cl)c1)N1C[C@@H]2[C@H](c3ccccc31)[C@@H](CO)N2CC1CCOCC1	x	x	x	x	11	x	x
CC(C)c1nnc(NC(=O)CC(=O)Nc2ccccc2C(=O)O)s1	31	21	57*	32	x	28	34
